Screens as filed in PubChem.
IL1B secr inh = qHTS for Inhibitors of Inflammasome Signaling: IL-1-beta AlphaLISA Primary Screen | THP-1 LPS/ATP IL-1B secretion, AlphaLISA, 16 h; stronger effect = lower value | activity change, % at 57.5 µM | hit rate 4.7% among 360,000; in the data active = activity change below about -50%; inconclusive = mostly about -30% to -49%
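THP-1 cells pretreated 1 hr with compounds (up to 57.5 uM final), then stimulated with LPS (250 ng/mL final) plus ATP (1.25 mM final); secreted IL-1B measured by AlphaLISA after 16 hr, decreased signal indicating inhibition.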
TDP1 cell noCPT = qHTS for Inhibitors of human tyrosyl-DNA phosphodiesterase 1 (TDP1): qHTS in cells in absence of CPT. DT40 Tdp1-/- hTDP1 cells, no CPT, ATP luminescence, 48 h. Potency, µM (top dose mostly 46.2 µM), hits mostly inhibitors. hit rate 15% among 420,000; also: nearly all actives have a fitted effect of over 55% in size
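Luminescent ATP content (CellTiter-Glo) served as the growth readout. Knockout chicken DT40 cells expressing human TDP1 were exposed to compounds without camptothecin for a minimum 48 hr at 37 °C.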
HT1080 IDH1KD tx = qHTS for induction of synthetic lethality in tumor cells producing 2HG: qHTS for the HT-1080-IDH1KD cell line; HT-1080 IDH1 knockdown viability, ATP luminescence, 48 h; Potency, µM (series often up to 46.1 µM), actives largely listed as cytotoxic; hit rate 2% among 360,000; AID 686971, 2013
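% activity derives from luminescence (CellTiter-Glo), normalised to DMSO and no-cell wells. HT-1080-IDH1KD cells, 750/well, had 48 h compound exposure at 37 °C.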
ELG1 DNA repair = qHTS screen for small molecules that inhibit ELG1-dependent DNA repair in human embryonic kidney (HEK293T) cells expressing luciferase-tagged ELG1 | HEK293T ELG1-luciferase reporter, luminescence, 16 h; DNA damage induced by 5-fluorouridine | Potency, µM (top dose mostly 46.1 µM), usual class: inhibitors | hit rate 2.3% among 330,000 | AID 504467, 2011; also: nearly all actives have a fitted effect of over 55% in size
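Step one: seed 2,000 cells per well. Step two: pin-transfer compound or DMSO alongside 5-fluorouridine. Step three: incubate 16 hr, 37 °C, 5% CO2. Step four: add ONE-Glo, wait 30 min, read luminescence.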
TDP1 cell CPT = qHTS for Inhibitors of human tyrosyl-DNA phosphodiesterase 1 (TDP1): qHTS in cells in presence of CPT | chicken DT40 Tdp1-/-;hTDP1 cells + 20 nM CPT, ATP luminescence, 48 h | Potency, µM (highest dose often 46.2 µM), usual class: inhibitors | hit rate 12% among 420,000 | AID 686979, 2013; also: nearly all actives have a fitted effect of over 55% in size
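Chicken DT40 Tdp1-/- cells stably complemented with human TDP1 were seeded at 400 cells/well in medium containing 20 nM camptothecin, exposed to pin-transferred compounds, and grown at 37 °C for at least 48 hr. Viability was read as ATP luminescence.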
HT1080NT lethal = qHTS for induction of synthetic lethality in tumor cells producing 2HG: qHTS for the HT-1080-NT fibrosarcoma cell line; Potency, µM (doses to about 46.1 µM), usual class: cytotoxic; hit rate 1.6% among 360,000; HT-1080-NT fibrosarcoma viability, CellTiter-Glo ATP luminescence, 48 h;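 also: NT is the 2HG producing partner of a matched IDH1 knockdown line; nearly all actives have a fitted effect of over 55% in size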
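Compounds were tested in concentration-response format on HT-1080-NT cells for 48 hours at 37 degrees C. Cell viability came from CellTiter-Glo luminescence; curves were classified by r2, response magnitude and activity.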
Numbers stand for hits; – = inactive; ? = inconclusive; · = not tested or not shown; [ ] = another dose, or the depositor's remark. Most compounds without a hit are left out; they make up all but 19% or so of the library. Unless noted, calls follow the shape of the dose curve; as a rule, active = well fitted curve in the direction sought with a large enough effect; inconclusive = small, poorly fitted or top-dose-only effect, or another doubt; inactive = no such curve, though single readings can be large; an effect the other way counts as inactive or inconclusive.

SMILES	IL1B secr inh	TDP1 cell noCPT	HT1080 IDH1KD tx	ELG1 DNA repair	TDP1 cell CPT	HT1080NT lethal
COc1ccc(-c2nnc3n2C(C)(C)Cc2cc(OC)c(OC)cc2-3)cc1	·	·	·	–	·	·
CCOC(=O)c1ccccc1NC(=O)CSc1nc2ncccc2o1	·	–	·	·	–	·
O=C(NC(c1ccc(Cl)cc1)c1cnccn1)C1CCN(CCCc2ccccc2)CC1 (stereo unspecified)	?	?	?	·	23.1µM	?
C[C@@H]1CN([C@H](C)CO)S(=O)(=O)c2ccc(Br)cc2O[C@@H]1CN(C)Cc1ccc(-c2ccccc2)cc1	–	16.4µM	16.4µM	·	?	18.4µM
COc1cn(-c2ccccc2)nc1C(=O)Nc1ccccc1	-54.9	–	–	?	–	–
C#Cc1cccc(Nc2nc(NC(C)C)nc3ccsc23)c1	–	21µM	21µM	·	?	?
Cc1ccc(C(C)C)c(OCCNCc2ccccc2)c1	?	21µM	–	–	?	–
O=c1c(-c2cccc(F)c2)nc2cncnc2n1C1CC1	·	–	·	·	–	·
COc1cc(C)c(Br)cc1S(=O)(=O)NCc1ccccc1	–	–	–	–	–	–
CCc1ccc(-n2nc(C)c3c(C(=O)N4CCN(c5cccc(Cl)c5)CC4)cc(C)nc32)cc1	·	21µM	·	·	?	·
C#CC1(O)CCC2C3CCc4cc(O)cc(C)c4C3CCC21C (stereo unspecified)	–	?	–	·	16.4µM	–
NC(=O)CC(NC(=O)c1cccc(Br)c1)c1ccc(N2CCN(c3ccccn3)CC2)c([N+](=O)[O-])c1 (stereo unspecified)	–	13µM	–	–	15µM	–
Cc1cc2cc(CNC(=O)Cc3ccc([N+](=O)[O-])cc3)ccc2n1C	–	–	–	–	–	–
COc1ccc(-c2nnc(SCC(=O)Nc3nc4ccccc4s3)n2C)cc1	–	–	–	–	–	–
O=C(COc1ccccc1F)Nc1ccc2oc(-c3cccc(Cl)c3)nc2c1	·	–	·	·	–	·
Cc1ccc(OCCC(=O)NNC(=O)c2ccccc2F)cc1	–	–	–	–	–	–
CC(C)(C)n1nnnc1C(c1cccnc1)N(Cc1ccccc1)Cc1cccs1 (stereo unspecified)	–	?	?	–	?	?
O=C(Nc1cccc(S(=O)(=O)Nc2ccc(Cl)cc2)c1)c1ccc(Cl)nc1	–	0.65µM	?	?	2.3µM	?
CCN1C(=S)SC(=O)C1=C1C=C(C)N(Cc2ccco2)C(C)=C1	–	5.2µM	–	?	4.6µM	–
CN(c1ccc(O)cc1)S(=O)(=O)c1ccc2ccccc2c1	-62	?	–	?	–	–
COc1ccc(NC(=O)COC(=O)c2cc(OC)c(OC)cc2NC(=O)c2ccco2)cc1OC	–	21µM	?	23µM	?	?
Cc1[nH]n(-c2ccc(Cl)cc2)c(=O)c1C(=O)c1ccccc1	–	?	?	–	?	–
CC1CCc2c(sc3nnn(CCCCOc4ccc(Cl)cc4)c(=O)c23)C1 (stereo unspecified)	·	–	·	·	–	·
O=C(NCCc1ccc(Cl)cc1)c1ccc(Cn2c(=O)c3cccn3c3cccnc32)cc1	·	14.6µM	·	·	?	·
CSC(N)=NCCCC(N)C(=O)O (stereo unspecified)	·	–	·	·	–	·
SMILES	IL1B secr inh	TDP1 cell noCPT	HT1080 IDH1KD tx	ELG1 DNA repair	TDP1 cell CPT	HT1080NT lethal
Cc1c([N+](=O)[O-])cc(C(=O)Nc2ccc(NC(=O)c3ccco3)cc2)cc1[N+](=O)[O-]	–	–	–	–	–	–
CCCCn1c(CN(C)Cc2ccccc2)nc2c1c(=O)n(C)c(=O)n2C	–	4.11µM	–	?	6.51µM	–
CCOc1ccccc1NC(=O)CN1CCC(C(=O)c2ccc(F)cc2)CC1	–	26µM	–	?	21µM	–
c1ccc2c(N=NN3CCCCC3)ccnc2c1	·	?	·	·	–	·
CCOCC(=O)Nc1nnc(COc2ccc(Cl)cc2)s1	–	23µM	–	–	16µM	–
Cc1ccc(CSC2=Nc3ccccc3C3=NC(CC(=O)NCc4cccs4)C(=O)N23)cc1 (stereo unspecified)	·	16µM	·	·	16µM	·
Cc1cccc(NC(=O)c2oc3ccccc3c2NC(=O)c2cc(=O)c3ccccc3o2)c1	·	–	·	·	–	·
CC(C)Oc1ccc(Br)cc1/C=N\NC(N)=S	–	16µM	–	–	?	–
COc1cc(/C=C(\C#N)c2nc3ccccc3[nH]2)ccc1OCc1ccc(F)cc1	·	–	·	·	–	·
Cc1cc(C)c2nc(N3CCN(C(=O)c4cccs4)CC3)sc2c1	-70	?	–	?	–	–
COc1cccc(C(C(=O)NCc2ccccc2)N2CCN(C(=O)C3CCCO3)CC2)c1OC (stereo unspecified)	–	–	–	·	–	–
Cc1cccn2c(=O)c(/C=C(\C#N)c3nc4ccccc4[nH]3)c(Oc3ccc(C(C)(C)C)cc3)nc12	·	–	·	·	–	·
COc1cccc(Nc2nc(N)nc(CCl)n2)c1	·	?	10.3µM	?	13µM	7.31µM
CC(SC1=Nc2ccccc2C2CC=NN12)C(=O)NC1(C#N)CCCCC1 (stereo unspecified)	–	23µM	–	–	12µM	–
O=[N+]([O-])c1ccc(/C=N/Nc2ncccc2[N+](=O)[O-])s1	–	1.3µM	–	·	1.5µM	–
O=C(Nc1nc(-c2cccs2)cs1)c1ccc([N+](=O)[O-])o1	-89.8	20.6µM	?	–	?	?
CC(C)(C)CN1C(N)=NC[C@@H]1c1ccccc1	–	?	–	·	?	–
O=C(N/N=C/C=C\c1ccco1)c1ccccn1	–	16.4µM	–	?	9.2µM	?
COC(=O)c1ccccc1NC(=O)Cn1cnc2ccc(S(=O)(=O)N3CCC(C)CC3)cc2c1=O	–	–	–	–	–	–
CC1=C(C(=O)Nc2ccc(C(=O)N3CCN(c4cccc(Cl)c4)CC3)cc2)SCCO1	?	–	–	–	?	–
